In the library only some 1.5% were active in any assay of this set; here they are far more common.
eLon inh: inhibitors of E. coli Lon protease, primary screen, biochemical, fluorescence polarization | purified E. coli Lon protease | inhibition, % at 7.94 µM | hit rate 0.42% among 360,000; in the data active = inhibition above about 13%, passing the limit was not always enough;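 note: 0% = enzyme with probe and DMSO and 100% = no enzyme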
Target sequence (P0A9M0 whole entry, looked up): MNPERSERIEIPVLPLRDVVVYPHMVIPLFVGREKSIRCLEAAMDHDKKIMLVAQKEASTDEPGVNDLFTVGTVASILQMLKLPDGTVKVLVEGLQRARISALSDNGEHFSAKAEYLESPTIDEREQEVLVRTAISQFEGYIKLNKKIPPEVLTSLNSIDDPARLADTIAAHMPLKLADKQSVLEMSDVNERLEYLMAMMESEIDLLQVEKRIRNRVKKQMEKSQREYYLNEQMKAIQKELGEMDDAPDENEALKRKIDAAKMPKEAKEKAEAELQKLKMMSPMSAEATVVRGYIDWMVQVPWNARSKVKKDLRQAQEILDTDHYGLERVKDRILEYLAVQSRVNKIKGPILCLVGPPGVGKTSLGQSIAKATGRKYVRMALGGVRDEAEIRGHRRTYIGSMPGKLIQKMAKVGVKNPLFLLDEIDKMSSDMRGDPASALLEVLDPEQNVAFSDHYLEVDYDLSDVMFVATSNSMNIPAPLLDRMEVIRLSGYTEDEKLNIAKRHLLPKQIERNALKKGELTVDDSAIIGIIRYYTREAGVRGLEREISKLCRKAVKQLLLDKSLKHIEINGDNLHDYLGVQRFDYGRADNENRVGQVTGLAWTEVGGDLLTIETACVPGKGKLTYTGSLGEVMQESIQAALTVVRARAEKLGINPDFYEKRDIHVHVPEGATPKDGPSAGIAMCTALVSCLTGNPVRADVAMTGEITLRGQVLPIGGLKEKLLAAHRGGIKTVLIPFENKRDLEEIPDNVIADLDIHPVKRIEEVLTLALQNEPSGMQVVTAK
BCLXL inh: inhibitors of human Bcl-xL, primary screen, biochemical, fluorescence polarization, HTS; hit rate 0.7% among 320,000; GST-Bcl-xL / FITC-Bim BH3 peptide fluorescence polarization; AID 2129, 2009; inhibition, % at 10.9 µM; Bcl-2-like protein 1 (Homo sapiens), Q07817;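 active = inhibition above the mean of all tested compounds plus 3 SD, cutoff set per campaign, cut at about 30% in these data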;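 note: 0% = DMSO wells and 100% = unlabeled Bim-BH3 peptide competitor; inhibitors lower millipolarization by displacing the labeled peptide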
MCL1-BIM inh: inhibitors of MCL1 binding to BIM-BH3, primary screen, biochemical, fluorescence polarization; Induced myeloid leukemia cell differentiation protein Mcl-1 (Homo sapiens), Q07820; GST-MCL1 / FITC-Bim-BH3 fluorescence polarization; inhibition, % at 10.9 µM; hit rate 0.68% among 320,000;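 active = inhibition above the mean inhibition of all tested compounds plus 3 SD, set per campaign, cut at about 40% in these data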;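 note: 0% = DMSO wells and 100% = unlabeled Bim-BH3 peptide control; higher means more loss of mP so more displacement of Bim peptide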
EBV gp42 inh: Epstein-Barr virus gp42 inhibitors, primary screen, biochemical, uHTS, fluorescence polarization; Glycoprotein 42 (Epstein-Barr virus (strain AG876)), Q1HVG2; Fluorescence polarization binding assay, mP read-out; inhibition, % (tested at 21.74 µM); hit rate 0.42% among 220,000; AID 1085, 2008; in the data active = inhibition above about 50%
MEX-5 binding: MEX-5 zinc finger RNA-binding disruptors – biochemical, C. elegans, fluorescence polarization, MLPCN library, primary screen. AID 1832, 2009. hit rate 0.38% among 300,000. MEX-5/FITC-TCR2 RNA binding; stronger effect = lower value. activity score (negative = inhibition of binding), % at 10 µM;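 active = inhibition past about -25% in most replicates, and total fluorescence under double the plate's negative control median, limit read from the data; inconclusive = replicates evenly split on the limit, or fluorescence at least double controls; inactive = too little inhibition in most replicates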;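 note: 0% = DMSO and -100% = 5 µM competing unlabeled TCR2 RNA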
GLD-1 RNA inh: GLD-1/TGE RNA complex disruptors, primary screen, biochemical, fluorescence polarization; inhibition, % at 5.96 µM; hit rate 0.44% among 320,000; purified GLD-1 + fluorescein TGE RNA; AID 2280, 2010;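 active = percent inhibition above a per-plate cutoff, the plate mean of test compounds plus 3 SD, cut at about 30% in these data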;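 note: 0% = DMSO wells with GLD-1 and probe and 100% = wells lacking GLD-1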
BCLXL inh confirm: Bcl-xL inhibitors blocking Bim BH3 binding, confirmation, counter-screen for MCL1 inhibitor project, biochemical, fluorescence polarization; shares compounds with MCL1-BIM inh; GST-Bcl-xL / FITC-Bim BH3 peptide FP binding; inhibition, % at 10.9 µM; hit rate 54% among 1,700; AID 2166, 2009;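 active = inhibition above a cutoff equal to the mean inhibition of all tested compounds plus 3 SD, cut at about 30% in these data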;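 note: 0% = DMSO wells and 100% = unlabeled Bim BH3 control peptide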
MCL1 inh confirm: inhibitors of MCL1 binding to BIM-BH3, confirmation, biochemical, fluorescence polarization, triplicate; GST-MCL1 / FITC-Bim-BH3 fluorescence polarization; shares compounds with MCL1-BIM inh; hit rate 61% among 1,700; inhibition, % at 10.9 µM; AID 2168, 2009;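 active = inhibition above the average of all tested compounds plus 3 SD, cut at about 40% in these data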;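 note: 0% = DMSO wells and 100% = unlabeled Bim-BH3 control peptide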
GLD-1 TGE cf: GLD-1/TGE RNA binding inhibitors, retest, confirmation, biochemical, fluorescence polarization, triplicate; inhibition, % at 5.96 µM; AID 2459, 2010; GLD-1/FL-TGE RNA fluorescence polarization; shares compounds with GLD-1 RNA inh; hit rate 10% among 550;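 active = average inhibition across triplicates above the hit cutoff set in the primary screen, cut at about 32% in these data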;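 note: 0% = GLD-1 with RNA probe and DMSO and 100% = wells lacking GLD-1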
The depositor's hits bear a star; ? = inconclusive; . = no result shown; + = active, no number; ! = not active in a repeat.

SMILES | eLon inh | BCLXL inh | MCL1-BIM inh | EBV gp42 inh | MEX-5 binding | GLD-1 RNA inh | BCLXL inh confirm | MCL1 inh confirm | GLD-1 TGE cf
CCOC(=O)c1c(-c2ccccc2)oc2cc(CN(C)C)c(O)c(CN(C)C)c12 | -12 | 35* | 49* | . | -2 | 37* | . | . | 7
COc1ccc(NC(=O)Nc2cc(C)cc(C)c2)cn1 | 29 | 58* | 58* | 29 | -36* | 48* | 62* | 79* | 43*
O=c1[nH]c2cc3c(cc2cc1CN(Cc1nnnn1CC1CCCO1)C1CCCCC1)OCO3 (stereo not given) | 24 | 77* | 85* | 57* | -6 | 43* | 45* | 68* | -2
COc1cc(/C=C/C(=O)OCC(=O)N(CC(C)C)c2c(N)n(Cc3ccccc3)c(=O)[nH]c2=O)ccc1O | -4 | . | . | . | . | . | . | . | .
Nc1ccc(S(N)(=O)=O)cc1 | . | -2 | -1 | . | -2 | 2 | . | . | .
COc1ccc(Nc2nc3ccccc3nc2-n2nc(C)cc2C)cc1 | -8 | -3 | 0 | 1 | -1 | 0 | . | . | .
O=C(COc1cccnc1[N+](=O)[O-])Nc1c(Cl)cccc1Cl | 6 | . | . | . | . | 3 | . | . | .
O=C(Nc1ccc2nc(-c3ccco3)c(-c3ccco3)nc2c1)N1CCCCCC1 | . | 105* | 118* | 78* | -11 | 41* | . | . | 27
Cc1cc2cc(CNC(=O)c3ccc(Br)o3)ccc2[nH]1 | 9 | 55* | 69* | -6 | -2 | 41* | 57* | 75* | 5
CSc1nc2nc3c(cc2c(=O)n1-c1ccccc1C)COC(C)(C)C3 | 5 | 57* | 59* | -16 | -1 | 46* | -4 | 0 | -6
O=C(NCCN1CCCC1)c1ccc(Cl)cc1Cl | -10 | -6 | 4 | . | 1 | -12 | . | . | .
COc1cc2c3nnc(-c4ccc(F)cc4)c-3cn(Cc3cccc(F)c3)c2cc1OC | -9 | 76* | 85* | -28 | ? | -5 | 82* | 87* | .
CCc1cccc2cc3c(N)c(C(=O)Nc4ccc(S(=O)(=O)N5CCCC5)cc4)sc3nc12 | -108 | 104* | 94* | 81* | -24 | 61* | 43* | 67* | .
CCOC(=O)c1cc(-c2ccccc2)sc1NC(=O)CC | -2 | 6 | 11 | -11 | 2 | -4 | . | . | .
Cc1c(O)ccc2cc(S(=O)(=O)c3ccccc3)c(=O)oc12 | -7 | 37* | 37 | . | -24 | 34* | . | . | 49*
O=C(CNC(=O)c1ccccc1F)c1ccccc1 | 0 | 5 | 5 | . | -2 | 9 | . | . | .
COc1cccc(Cn2nc3c4cc(F)ccc4n(Cc4ccc(F)cc4)cc-3c2=O)c1 | 6 | -1 | -7 | . | -2 | 3 | . | . | .
CC(=O)NC1C(Oc2ccccc2C)OC(CO)C(O)C1O (stereo not given) | -4 | 7 | 7 | -13 | -1 | 2 | . | . | .
COCCNc1c(-c2ccc(OC)cc2)nc2ccc(Cl)cn12 | -10 | 24 | 23 | 5 | -14 | 23 | . | . | .
CN1CCN(S(=O)(=O)c2cccc(C(=O)NCc3ccc(Cl)cc3)c2)CC1 | -3 | 9 | 7 | -6 | 2 | -10 | . | . | .
CC(C)c1ccc(/C=N/n2nnnc2Nc2ccccc2)cc1 | -3 | 43* | 40 | -4 | 0 | 49* | . | . | -10
COc1ccc2[nH]c(C)c(CCN(Cc3cccs3)C(=S)Nc3ccc(F)cc3)c2c1 | 17 | 73* | 75* | 4 | -6 | 49* | 41* | 52* | -1
COC(=O)c1ccc(CSc2nnc3ccccn23)o1 | 10 | 4 | 36 | -3 | 0 | -6 | . | . | .
O=[N+]([O-])c1ccc(/C=N/Nc2ncccc2[N+](=O)[O-])s1 | 7 | 1 | 0 | . | -2 | 0 | . | . | .
CCCC(=O)NCc1ccc2c(c1)cc(C)n2C | 2 | 48* | 52* | -2 | -4 | 54* | 11 | 4 | 10
SMILES | eLon inh | BCLXL inh | MCL1-BIM inh | EBV gp42 inh | MEX-5 binding | GLD-1 RNA inh | BCLXL inh confirm | MCL1 inh confirm | GLD-1 TGE cf
Cc1cc(C(=O)CSc2n[nH]c(N)n2)c(C)n1C1CC1 | 11 | 3 | 13 | -19 | 1 | -3 | . | . | .
O=C(O)CCNc1cc(N2CCN(C(=O)c3ccco3)CC2)c2noc3c2c1C(=O)c1ccccc1-3 | 25 | 78* | 93* | . | ? | 37* | 59* | -111 | -216
COc1ccc(O)c(/C=N/c2nc3ccccc3n2C)c1 | -16 | 6 | 8 | . | -1 | 7 | . | . | .
Cc1csc(SCc2c(C(=O)O)oc3ccccc23)n1 | -6 | 107* | 125* | 5 | 1 | 62* | 6 | 4 | -2
COc1cc(C(=O)Nc2nc(-c3ccc(F)cc3)cs2)ccc1OCC(=O)N1CCOCC1 | -3 | 6 | -2 | -1 | -3 | -3 | . | . | .
Cc1cc2cc(CNC(=O)c3ccc4c(c3)OCO4)ccc2[nH]1 | 19 | 37* | 53* | . | -2 | 33* | 19 | 9 | 0
Cc1ccc(N(CC(=O)N2CCCC2)S(C)(=O)=O)cc1C | 13 | 5 | -6 | . | 1 | -1 | . | . | .
Cc1ccccc1-n1c(SC/C(O)=C(\C#N)c2nc3ccccc3[nH]2)nnc1-c1ccncc1 | -10 | 9 | 2 | 11 | 2 | 5 | . | . | .
CCOC(=O)c1cc(N2CCCCC2)nc2ccccc12 | 3 | . | . | . | . | . | . | . | .
Nc1cccc2c1C(=O)N(c1ccccc1)C2=O | 14 | 69* | 80* | . | -26* | 70* | 65* | 79* | 67*
COc1ccc(OC)c(NC(=O)c2cc3c(cc2Cl)N2CCCCCC2=NS3(=O)=O)c1 | -2 | . | . | . | . | 35* | . | . | -8
